# Assay results: PubChem BioAssay (Tox21)
# A number with no mark means an inactive call. Results filed as inconclusive are left out. Entries that show only a call come without a potency. Activity calls are given as the source filed them. Unless noted, calls come from the whole dose curve; as a rule, active = well fitted curve in the direction sought with a large enough effect in the repeat runs; inconclusive = weak or mixed curves; inactive = no such curve, though single readings can be large; an effect the other way counts as inactive or inconclusive.
# Assays:
# [1] = qHTS assay for small molecule agonists of the p53 signaling pathway - cell viability (AID 651633; calls by dose curve;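 note: p53RE-bla HCT reporter cells with a stable beta-lactamase p53 reporter; series mostly up to about 83 µM; nearly all actives have a fitted effect of over 30% in size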)
# Summary of the method: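 p53RE-bla cells, seeded at 4,000 per well and rested 5 h at 37 C/5% CO2, received compounds in DMSO for 16 h at 37 C. CellTiter-Glo was then added, and luminescence was read after 30 min at room temperature to gauge cytotoxicity.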
# [2] = qHTS assay for small molecules that induce genotoxicity in human embryonic kidney cells expressing luciferase-tagged ATAD5 - cell viability (AID 651634; calls by dose curve; note: nearly all actives have a fitted effect of over 25% in size; note: potency is the fitted concentration of half-maximal effect)
# Summary of the method: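 After 15.5 hr incubation with compound at 37C, 5% CO2, HEK293T ATAD5-luciferase cells received CellTiter-Fluor reagent; fluorescence intensity was quantified following 30 min at 37C.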
# [3] = qHTS assay to test for compound auto fluorescence at 535 nm (green) in HepG2 cells (AID 720675)
# [4] = qHTS assay to test for compound auto fluorescence at 590 nm (red) in HEK293 cells (AID 720679)
# Summary of the method: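 Red channel, Ex/Em 540/590nm; signal expressed as equivalency to Rose Bengal sodium. HEK293, 2,000 cells/well, 10% dialyzed FBS; 23 nL compound pinned after 4-5 hr attachment; overnight 37C/5% CO2 before reading.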
# [5] = qHTS assay to test for compound auto fluorescence at 535 nm (green) in HEK293 cells (AID 720680)
# [6] = qHTS assay to test for compound auto fluorescence at 460 nm (blue) in HEK293 cell free culture (AID 720681)
# Summary of the method: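 Test compounds were pinned into cell-free culture medium (DMEM with 10% FBS) and fluorescence was read directly at Ex/Em 405/460 nm. Signals were expressed as fluorescence equivalents of triamterene, with DMSO vehicle as control.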
# [7] = qHTS assay to test for compound auto fluorescence at 535 nm (green) in HEK293 cell free culture (AID 720682)
# Summary of the method: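 Intrinsic compound fluorescence is measured in culture medium containing 10% FBS, with excitation at 485 nm and detection at 535 nm, referenced to fluorescein.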
# [8] = qHTS assay to test for compound auto fluorescence at 590 nm (red) in HEK293 cell free culture (AID 720683)
# Summary of the method: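 Tox21 10K library compounds were pinned into cell-free DMEM with 10% FBS and fluorescence was read at excitation 540 nm. Activity is expressed as Rose Bengal sodium equivalency.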
# [9] = qHTS assay to test for compound auto fluorescence at 590 nm (red) in HepG2 cell free culture (AID 720684)
# Summary of the method: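 Readout: intrinsic compound fluorescence at 590 nm emission after 540 nm excitation, scaled to Rose Bengal sodium. Matrix was cell-free MEM with 10% FBS; DMSO vehicle wells served as control.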
# [10] = qHTS assay to test for compound auto fluorescence at 535 nm (green) in HepG2 cell free culture (AID 720686)
# [11] = qHTS assay to test for compound auto fluorescence at 460 nm (blue) in HepG2 cells (AID 720687)
# Summary of the method: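 Cells (2,000/well in MEM with 10% FBS) attached overnight at 37 C, then were exposed to compound or DMSO for 1 hr at 37 C, 5% CO2. Fluorescence read at Ex/Em 405/460 nm, expressed as triamterene-equivalent signal.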
# [12] = qHTS assay for small molecules that induce genotoxicity in human embryonic kidney cells expressing luciferase-tagged ATAD5 (AID 651632); note: nearly all actives have a fitted effect of over 15% in size
# Summary of the method: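 Quantitative HTS in HEK293T expressing luciferase-tagged ATAD5, whose levels rise upon DNA damage. Exposure ran 16 hr at 37C and 5% CO2, with luminescence read 30 min after Amplite addition at room temperature.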
# [13] = qHTS assay for small molecule disruptors of the mitochondrial membrane potential - cell viability (AID 720634; calls by dose curve;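 note: human HepG2 liver cancer cells; series mostly up to about 83 µM; nearly all actives have a fitted effect of over 20% in size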)
# Summary of the method: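 ATP-based luminescent viability readout (CellTiter-Glo, 30 min, room temperature) in HepG2 cells multiplexed with the m-MPI membrane potential dye; compound exposure lasted 1 hr at 37 C.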
# [14] = qHTS assay to test for compound auto fluorescence at 460 nm (blue) in HEK293 cells (AID 720678)
# Summary of the method: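 Blue read-out at excitation 405 nm and emission 460 nm follows overnight compound exposure of HEK293 cells at 37C in 5% CO2. Activity is given as auto fluorescence equivalency to triamterene.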
# [15] = qHTS assay to test for compound auto fluorescence at 460 nm (blue) in HepG2 cell free culture (AID 720685)
# Summary of the method: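 Cell-free plates of MEM plus 10% FBS received 23 nL compound or DMSO vehicle; blue-channel (405/460 nm) intensity scored against triamterene as reference fluorophore.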
# [16] = molecular target: Glucocorticoid receptor (Homo sapiens) (UniProt P04150); test: qHTS assay to identify small molecule agonists of the glucocorticoid receptor (GR) signaling pathway (AID 720691; active = well fitted activation curve with a large enough effect in the signal ratio in the repeat runs, not every such curve was filed as active; the % refers to the signal ratio)
# Sequence of Glucocorticoid receptor (Homo sapiens) (P04150 whole entry, looked up): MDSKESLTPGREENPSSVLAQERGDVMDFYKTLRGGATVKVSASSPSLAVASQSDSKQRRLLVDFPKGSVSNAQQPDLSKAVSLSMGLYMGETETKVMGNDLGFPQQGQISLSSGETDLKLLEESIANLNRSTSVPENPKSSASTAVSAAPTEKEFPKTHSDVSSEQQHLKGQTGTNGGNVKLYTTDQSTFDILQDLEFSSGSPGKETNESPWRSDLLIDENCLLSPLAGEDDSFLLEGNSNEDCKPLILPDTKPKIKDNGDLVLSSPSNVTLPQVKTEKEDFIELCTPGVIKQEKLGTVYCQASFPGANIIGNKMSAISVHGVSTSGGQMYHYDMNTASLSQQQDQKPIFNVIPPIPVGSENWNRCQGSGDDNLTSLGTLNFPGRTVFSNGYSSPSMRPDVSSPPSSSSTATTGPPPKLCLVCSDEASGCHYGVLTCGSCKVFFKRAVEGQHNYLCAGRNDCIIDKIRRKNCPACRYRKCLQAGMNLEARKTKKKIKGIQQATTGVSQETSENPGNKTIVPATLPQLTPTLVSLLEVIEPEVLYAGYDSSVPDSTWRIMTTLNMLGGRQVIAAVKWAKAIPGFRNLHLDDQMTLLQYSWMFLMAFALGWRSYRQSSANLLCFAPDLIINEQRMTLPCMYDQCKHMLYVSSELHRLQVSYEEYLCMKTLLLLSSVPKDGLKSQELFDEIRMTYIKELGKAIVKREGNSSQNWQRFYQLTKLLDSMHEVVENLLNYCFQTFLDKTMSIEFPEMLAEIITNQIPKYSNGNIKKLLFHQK
# Summary of the method: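 Cells: GR-bla HeLa, endogenous GR with stably integrated GRE-beta-lactamase reporter. Treatment 18 h, 37 C, compounds delivered in DMSO. Detection via LiveBLAzer B/G FRET substrate, 2 h RT, fluorescence intensity.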
# [17] = molecular target: Glucocorticoid receptor (Homo sapiens) (UniProt P04150); test: qHTS assay to identify small molecule antagonists of the glucocorticoid receptor (GR) signaling pathway (AID 720692; active = well fitted inhibition curve with a large enough effect in the signal ratio in the repeat runs, not every such curve was filed as active; the % refers to the signal ratio)
# Summary of the method: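 Quantitative HTS in antagonist format: HeLa cells expressing endogenous GR and a stably integrated GRE-bla reporter, stimulated with 5 nM dexamethasone (final) alongside test compounds for 18 h.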
# [18] = qHTS assay to test for compound auto fluorescence at 590 nm (red) in HepG2 cells (AID 720674)
# Summary of the method: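 Rose Bengal sodium served as the red fluorophore standard. HepG2 monolayers (overnight attachment, MEM with 10% FBS) were exposed to test compounds for 1 hr at 37 C and read at Ex 540/Em 590 nm.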
# [19] = qHTS assay for small molecule disruptors of the mitochondrial membrane potential (AID 720635); note: potency is the fitted concentration of half-maximal effect
# Summary of the method: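 HepG2 cells (2,000/well) attached overnight at 37C, then took compound for 1 hr at 37C, 5% CO2. Mito-MPS dye was added for 30 min; fluorescence was read at 490/535 nm (monomers) and 540/590 nm (aggregates).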
SMILES,Potency [1],Potency [2],outcome [3],outcome [4],outcome [5],Potency [6],outcome [7],outcome [8],outcome [9],outcome [10],Potency [11],Potency [12],outcome [13],Potency [14],Potency [15],Potency [16],Potency [17],outcome [18],Potency [19]
CCN(CC)C(=O)/C(C#N)=C/c1cc(O)c(O)c([N+](=O)[O-])c1,inactive,26.6 µM (active),inactive,inactive,inactive,inactive,inactive,inactive,inactive,inactive,inactive,,,,,,,,
O=C(O)c1cc(Cl)cc(Cl)c1O,inactive,inactive,inactive,inactive,inactive,inactive,inactive,inactive,inactive,inactive,inactive,inactive,inactive,inactive,inactive,,,,
O=C1OC(=O)c2c(Br)c(Br)c(Br)c(Br)c21,inactive,inactive,,inactive,,inactive,inactive,inactive,inactive,,,,inactive,inactive,inactive,inactive,inactive,,
COC(C)(C)OC,inactive,inactive,inactive,,inactive,inactive,inactive,inactive,inactive,inactive,inactive,inactive,inactive,,inactive,,,,
Cc1ccc2c(c1)CCCN2,,inactive,inactive,inactive,,inactive,inactive,inactive,inactive,inactive,inactive,inactive,inactive,inactive,inactive,inactive,inactive,inactive,
CCCCCCCCCCCCCC(=O)OCC(O)CO (stereo not given),inactive,inactive,,inactive,inactive,inactive,inactive,inactive,inactive,inactive,,inactive,inactive,,,inactive,,inactive,
C=Cc1ccc(OC(C)=O)cc1,inactive,inactive,inactive,inactive,,inactive,inactive,inactive,inactive,inactive,inactive,inactive,inactive,,inactive,inactive,inactive,,
Nc1ccc(F)cc1,inactive,inactive,inactive,inactive,inactive,inactive,inactive,inactive,inactive,,inactive,,inactive,inactive,inactive,,inactive,inactive,
CCCCCCCCCCCCCCCC(=O)OCC,inactive,inactive,,inactive,inactive,inactive,inactive,inactive,inactive,inactive,inactive,inactive,inactive,inactive,inactive,,inactive,inactive,
Cc1ccc(Nc2c(F)cccc2Cl)c(CC(=O)O)c1,inactive,inactive,,,inactive,inactive,inactive,inactive,inactive,inactive,inactive,inactive,inactive,inactive,,inactive,inactive,,
CCCCCCCC(=O)Oc1c(Br)cc(C#N)cc1Br,inactive,,inactive,inactive,inactive,inactive,inactive,inactive,inactive,,inactive,inactive,,inactive,inactive,inactive,,inactive,12.1 µM (active)
